In PubChem BioAssay AID624206 (National Center for Advancing Translational Sciences (NCATS), 2012):
Unmarked numbers belong to inactive results. Calls follow the shape of the dose curve; as a rule, active = well fitted curve in the direction sought with a large enough effect; inconclusive = small, poorly fitted or top-dose-only effect, or another doubt; inactive = no such curve, though single readings can be large or run the other way.

Experiment: Quantitative high throughput screen to test cell viability of anti-malarial compounds targeting the delayed death phenotype.
Conditions: HepG2 viability, CellTiter-Glo luminescence, 48 h
From the text: NIH Molecular Libraries Probe Production Network [MLPCN] NIH Chemical Genomics Center [NCGC] MLPCN Grant: R21 NS059500 Assay Provider: David Fidock and Eric Ekland, Columbia University The goal of this screen is to measuer the cytoxoxicity (against HepG2 cell line) of a set of anti-malarial compounds that target the delayed death pheonotype, by inhibiting the development of the apicoplast in the malarial parasite Plasmodium falciparum (described below) The biochemical processes that make this organelle essential for erythrocytic stage parasites are not well understood. However, antibiotics, such as azithromycin and tetracycline, which target the apicoplast translational machinery, have a potent antimalarial effect. […] We have developed a cell-based assay that measures parasite growth based on the expression of an integrated copy of a firefly luciferase reporter. To detect small molecules that cause this 'delayed death' phenotype, erythrocytes infected with the luciferase-expressing parasites were incubated with compounds for either one or two generations, corresponding to 48 and 96 hours, respectively. Compounds that inhibit parasite growth in the second generation, but not the first, should be enriched in antimalarials that target the apicoplast. Growth inhibition is detected by a decrease in luciferase activity
Cells were plated at a density of 2000 cells/well/5uL in 1536 well white tissue culture plate with culture medium. Triplicate plates were prepared. Plates were incubated at 37C, 5% CO2 for 5 hours and then 23nL of compounds and positive control were transferred to the assay plates. Tetraoctylammonium bromide was added as a positive control. Plates were then incubated at 37C, 5% CO2 for 48 hours. 5 uL of CellTitler-Glo buffer was added to each well and then incubated for 30 min at room temperature. Luminescence was measured using ViewLux (1 second, slow, 2X).

First: CCC(=O)OC1C(N(C)C)CC(C)O[C@H]1O[C@H]1[C@H](C)[C@@H](O[C@H]2CC(OC)[C@@H](O)C(C)O2)[C@H](C)C(=O)O[C@@H](CC)[C@](C)(O)[C@@H](O)[C@H](C)C(=O)[C@@H](C)C[C@]1(C)O (stereo not given in full)
Second: CO[C@@H]1[C@@H](OC2OC(C)C(OC3CC(C)(O)C(OC(=O)CC(C)C)C(C)O3)C(N(C)C)C2O)[C@@H](CC=O)C[C@@H](C)C(=O)/C=C\C2O[C@H]2C[C@@H](C)OC(=O)C[C@H]1OC(C)=O (stereo not given in full)
The max response of the first is lower: 10.5% for the first, 14.6% for the second.

Going from O=C(CNC(=O)C1CCCCC1)OC(C(=O)c1ccccc1)c1ccccc1 (stereo not given) to CCCCN(CCCNC(=O)C1CCN(C(=O)c2cc3sccc3n2C)CC1)Cc1ccccc1, the max response falls from 20.4% to 0.234%.

Compared with CCc1nc(SCC(=O)Nc2ccc(N(C)C)cc2)n[nH]1, CCOc1ccc(NC(=O)C[n+]2ccc(N(C)C)cc2)cc1 is higher in max response: 1.4% for the first, 8.12% for the second.

Going from COc1ccc2c(ccc[n+]2CC(=O)c2ccccc2)c1 to CCOC(=O)c1ccc2c(c1)n(CC)c(/C=C/N(C)c1ccccc1)[n+]2CC, the max response falls from 5.11% to -1.94%.

Going from COc1cccc(CN2CCN(c3nc4nonc4nc3N3CCCCC3)CC2=O)c1 to Brc1cccc(OCCCCN2CCCCC2)c1, the max response falls from 15.7% to -6.02%.

Compared with CC(C)C(=O)NCCSc1c[nH]c2ccccc12, CCCc1cc(=O)oc2cc(OC(C)C(=O)NCc3ccccn3)c(Cl)cc12 (stereo not given) is higher in max response: -11.2% for the first, 11.2% for the second.

First: CCCCN(CCCNC(=O)c1ccc(CS(=O)(=O)c2ccc(OC)cc2)o1)Cc1ccccc1
Second: O=C(NCc1cccnc1)c1ccc(NS(=O)(=O)c2ccccc2)cc1
The max response of the first is lower: -1.11% for the first, -0.715% for the second.

Compared with COCCNC(=O)c1cccc(OC2CCN(Cc3cccc(SC)c3)CC2)c1, Cc1ccc(CN2CCC(n3nccc3NC(=O)c3ccccc3C)CC2)o1 is higher in max response: -0.53% for the first, 13.2% for the second.

Compared with COc1ccc2cc3cc(C(=O)Nc4ccc5c(c4)OCO5)oc3nc2c1, CCOc1ccc(C(=O)Nc2ccc(N3CCN(C)CC3)cc2)cc1 is higher in max response: -29.2% for the first, 8.06% for the second.

Compared with COc1ccc(Nc2nnc(-c3ccc(C)cc3)c3ccccc23)cc1C(=O)N1CCCCC1, CC1=Nc2cc(C(=O)N3CCCC3)ccc2Sc2ccc(C)cc21 is higher in max response: -6.06% for the first, 5.45% for the second.

Going from CC(=O)NC[C@@H]1CN(c2ccc(N3CCOCC3)c(F)c2)C(=O)O1 to O=C(Nc1ccccc1N1CCOCC1)c1cccc(S(=O)(=O)N2CCOCC2)c1, the max response falls from 12.4% to 0.827%.

Going from O=C(CSc1ccc(-c2cccnc2)nn1)Nc1ccccc1C(F)(F)F to O=C(c1ccc([N+](=O)[O-])cc1)n1nc(-c2ccccc2)nc1NCc1ccc(F)cc1, the max response rises from 0.59% to 17.5%.

Compared with COc1ccc(NC(=S)N2CCC(Cc3ccccc3)CC2)cc1OC, COc1ccccc1N1CCN(CCC(=O)Nc2ccc(F)cc2)CC1 is higher in max response: 0.57% for the first, 6.7% for the second.

Compared with CCN(CC)C(=O)COc1coc(CN2CCN(c3cccc(Cl)c3)CC2)cc1=O, CCOc1ccc(S(=O)(=O)Nc2cc(S(=O)(=O)N(CC)CC)ccc2N2CCCC2)cc1 is lower in max response: 3.88% for the first, -26.9% for the second.

First: CN(C)c1ccc(CN(C(=O)c2ccccc2Br)C2CCS(=O)(=O)C2)cc1 (stereo not given)
Second: Cc1ccc(S(=O)(=O)Nc2ccc(C(=O)Nc3ccncc3)cc2)cc1
The max response of the first is higher: 14.8% for the first, 5.11% for the second.

Compared with COc1ccc(NC(=O)NC2CCCCCCC2)c(OC)c1, COc1ccc(C(=O)N2CCN(S(=O)(=O)c3ccc(C)cc3C)CC2)cc1OC is lower in max response: -2.67% for the first, -11.6% for the second.

Compared with Clc1ccc(-c2c[n+](Cc3ccc(Cl)cc3Cl)c3n2CCCCC3)cc1, Cc1ccc(-n2c(-c3ccc(Cl)cc3)c[n+]3c2CCC3)cc1 is higher in max response: -16.1% for the first, -10.3% for the second.

First: c1csc(CNc2ncnc3nc[nH]c23)c1
Second: Cc1sc2nc[nH]c(=O)c2c1-c1ccc(Cl)cc1
The max response of the first is higher: 12.9% for the first, 3.87% for the second.

Going from CCCCOc1ccc(N2C(N)=NC(N)=NC23CCCCC3)cc1 to N#Cc1cccc(NC(=O)Cn2c3[n+](c4ccc(C(F)(F)F)cc42)CCCCC3)c1, the max response rises from -12% to 14.7%.

First: Cc1c(F)c(N2CCNC(C)C2)cc2c1c(=O)c(C(=O)O)cn2C1CC1 (stereo not given)
Second: CO[C@H]1[C@H](O[C@H]2O[C@@H](C)[C@@H](O[C@@H]3C[C@](C)(O)[C@H](O)[C@H](C)O3)[C@@H](N(C)C)[C@@H]2O)[C@@H](CC=O)C[C@@H](C)[C@@H](O[C@H]2CC[C@H](N(C)C)[C@H](C)O2)/C=C\C=C/C[C@@H](C)OC(=O)C[C@H]1O
The max response of the first is higher: 12.4% for the first, 5.01% for the second.
